MCF10A rereplic – A quantitative high throughput screen for small molecules that induce DNA re-replication in MCF 10a normal breast cells | MCF 10A DNA re-replication, Hoechst nuclear intensity, 48 h | Potency, µM (titrated, usually from 46.1 µM), inactives show at the highest dose activity, positive = re-replication, hits mostly activators | 2.9% of 350,000 active; note: % of control where 0% means no effect; nearly all actives have a fitted effect of over 50% in size
KB-V1 cytotox – qHTS assay for MDR1-selective chemotherapeutics: Primary screen using the drug-selected MDR subline cells KB-V1; Potency, µM (doses to about 46.1 µM), most hits filed as cytotoxic; 3.4% of 400,000 active; KB-V1 MDR cells viability, CellTiter-Glo, 72 h; note: % is set by controls: 0 for no effect and ±100 for the full control effect; nearly all actives have a fitted effect of over 60% in size
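Potencies derive from concentration-effect curves fitted to normalized luminescence (CellTiter-Glo) of KB-V1 cells treated for 72 h at 37 degrees C in phenol-red-free DMEM containing 10% FBS.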
ELG1 DNA repair – qHTS screen for small molecules that inhibit ELG1-dependent DNA repair in human embryonic kidney (HEK293T) cells expressing luciferase-tagged ELG1; 2.3% of 330,000 active; HEK293T ELG1-luciferase reporter, luminescence, 16 h; DNA damage induced by 5-fluorouridine; Potency, µM (highest dose often 46.1 µM), for the others: top-dose activity change, negative = inhibition, hits mostly inhibitors; note: % is set by controls: 0 for no effect and ±100 for the full control effect; nearly all actives have a fitted effect of over 55% in size
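Cells (2,000 per well) received 5-fluorouridine plus test compound or DMSO and were incubated 16 hr at 37 °C, 5% CO2. Luciferase activity was read by luminescence 30 min after ONE-Glo addition; signal suppression marked inhibition of damage-induced ELG1 function.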
SW480 rerep – A quantitative high throughput screen for small molecules that induce DNA re-replication in SW480 colon adenocarcinoma cells | SW480 DNA re-replication, Hoechst DNA content imaging, 48 h | Potency, µM (highest dose often 46.1 µM), without a hit: at the highest dose re-replication activation, usual class: activators | 1.8% of 340,000 active | AID 624297, 2012; note: % of control where 0% means no effect; nearly all actives have a fitted effect of over 55% in size
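Per well, 250 cells were exposed to pinned compound for 48 hr. Nuclear DNA was visualised with Hoechst (40 min, 37 C) and total object intensity recorded by fluorescence scanning.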
KB-3-1 cytotox – qHTS assay for MDR1-selective chemotherapeutics: Primary screen using the parental adenocarcinoma cell KB-3-1. KB-3-1 viability, CellTiter-Glo ATP luminescence, 72 h. Potency, µM (series often up to 46.1 µM), usual class: cytotoxic. 1.4% of 400,000 active; note: % is set by controls: 0 for no effect and ±100 for the full control effect; nearly all actives have a fitted effect of over 60% in size
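Cells are dispensed, compounds pinned in, plates held at 37 °C for 72 h, then CellTiter-Glo is added and luminescence read after 10 minutes. Cell line: parental KB-3-1 in phenol-red-free DMEM, 10% FBS.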
Numbers without * were called inactive; ! = repeats disagree; [ ] = another dose, or the depositor's remark. Compounds with a hit are over-represented: about 8.2% of the library has one in this group of screens. Calls come from the whole dose curve; as a rule, active = well fitted curve in the direction sought with a large enough effect; inconclusive = small, poorly fitted or top-dose-only effect, or another doubt; inactive = no such curve, though single readings can be large; an effect the other way counts as inactive or inconclusive. Potency is the fitted concentration of half-maximal effect.

What do the screens show for `CCN(CC)CCCNc1nc2ccccc2c2nc(-c3ccncc3)nn12`?
MCF10A rereplic: inconclusive; KB-V1 cytotox: inconclusive; ELG1 DNA repair: 0%; SW480 rerep: inconclusive; KB-3-1 cytotox: 18µM*

How did CN(C)S(=O)(=O)N1CCC(Oc2ccc(C(=O)N3C[C@H]4CC[C@H]3C4)cc2)CC1 do in these assays?
MCF10A rereplic: -3%; ELG1 DNA repair: 13µM*; SW480 rerep: -14%

How did O=C(CNc1cc(S(=O)(=O)N2CCOCC2)ccc1N1CCCC1)Nc1ccc(Cl)cc1F do in these assays?
KB-V1 cytotox: inactive; KB-3-1 cytotox: inactive

What do the screens show for `NC(=O)c1cc[n+](CC2=C(C(=O)O)N3C(=O)[C@@H](NC(=O)[C@H](c4ccccc4)S(=O)(=O)[O-])[C@@H]3SC2)cc1`?
MCF10A rereplic: 1%[20.6 µM]; SW480 rerep: -1%[20.6 µM]

What do the screens show for `COc1ccccc1NC(=O)c1ccc([N+](=O)[O-])o1`?
MCF10A rereplic: inconclusive; KB-V1 cytotox: inactive; SW480 rerep: 7.3µM*; KB-3-1 cytotox: inconclusive

Results for CCCC1CCc2c(sc(N)c2C(N)=O)C1 (centres undefined) ?
MCF10A rereplic: inconclusive; KB-V1 cytotox: 16µM*; ELG1 DNA repair: -2%; SW480 rerep: 0%; KB-3-1 cytotox: inactive

What do the screens show for `Cc1ccc(C(=O)NCCS(=O)(=O)N2CCN(c3ccccc3F)CC2)cc1[N+](=O)[O-]`?
MCF10A rereplic: 3%; KB-V1 cytotox: inactive; ELG1 DNA repair: 21µM*; SW480 rerep: -23%; KB-3-1 cytotox: inactive

How did Cc1nn(C)c(C)c1NC(=O)CCCSc1nc(-c2ccco2)cc(C(F)(F)F)n1 do in these assays?
MCF10A rereplic: -9%; KB-V1 cytotox: inactive; ELG1 DNA repair: 26µM*; SW480 rerep: -4%; KB-3-1 cytotox: inactive

What do the screens show for `CCCn1nc(NC(=O)C(C)(C)C)c2cc3cc(OC)ccc3nc21`?
MCF10A rereplic: 15µM*; KB-V1 cytotox: inconclusive; ELG1 DNA repair: -22%; SW480 rerep: 21µM*; KB-3-1 cytotox: inactive

What do the screens show for `c1ccc(Cn2nnc3c(N4CCCC4)ncnc32)cc1`?
MCF10A rereplic: 3%; KB-V1 cytotox: 18µM*; ELG1 DNA repair: -3%; SW480 rerep: -9%; KB-3-1 cytotox: inactive

What do the screens show for `Cc1cc(Cl)c2oc(C(=O)N3CCCCC3CCN3CCCC3=O)c(C)c2c1` (centres undefined)?
MCF10A rereplic: 18%; KB-V1 cytotox: inactive; ELG1 DNA repair: inconclusive; SW480 rerep: 0%; KB-3-1 cytotox: inactive

Results for O=S(=O)(c1ccccc1)c1nc(-c2cccc(Cl)c2)oc1NCc1ccccc1 ?
KB-V1 cytotox: inactive; KB-3-1 cytotox: inactive

How did Cc1cccc(-n2c(N)c(C(=O)NCCN3CCOCC3)c3nc4ccccc4nc32)c1 do in these assays?
MCF10A rereplic: 21µM*; KB-V1 cytotox: inactive; ELG1 DNA repair: inconclusive; SW480 rerep: inconclusive; KB-3-1 cytotox: inactive

How did Cc1ccc(S(=O)(=O)N2CCCC2)cc1C(=O)N1CCN(Cc2ccccc2)CC1 do in these assays?
MCF10A rereplic: -7%; KB-V1 cytotox: inactive; ELG1 DNA repair: -1%; SW480 rerep: -2%; KB-3-1 cytotox: inconclusive

Results for COc1ccc(C(CCN2CCOCC2)c2c(O)cc(OC)cc2OC)cc1 (centres undefined) ?
MCF10A rereplic: 24%; KB-V1 cytotox: inactive; ELG1 DNA repair: -1%; SW480 rerep: inconclusive; KB-3-1 cytotox: inactive

What do the screens show for `Cn1cccc/c1=N\c1cccc[n+]1C`?
MCF10A rereplic: 3%; KB-V1 cytotox: inactive; ELG1 DNA repair: 18µM*; SW480 rerep: inconclusive; KB-3-1 cytotox: inactive

Results for Cn1c(=O)[nH]c(=O)c2c1nc([N+](=O)[O-])n2Cc1ccccc1 ?
MCF10A rereplic: 2.1µM*; KB-V1 cytotox: inconclusive; ELG1 DNA repair: 15µM*; SW480 rerep: -32%; KB-3-1 cytotox: inconclusive

How did COc1ccc(O)c(/C=N/n2c(-c3ccco3)csc2=Nc2cccnc2)c1 do in these assays?
MCF10A rereplic: 27%; KB-V1 cytotox: inactive; ELG1 DNA repair: 12%; SW480 rerep: 4%; KB-3-1 cytotox: inactive

Results for COC(=O)c1cccnc1-n1c(=O)c2cccnc2n(CC(=O)Nc2cccc(C)c2)c1=O ?
KB-V1 cytotox: inactive; KB-3-1 cytotox: inactive

What do the screens show for `COc1cccc(NC(=O)[C@@H]2CCC(=O)N2C2OC(=O)c3ccccc32)c1` (some centres undefined)?
MCF10A rereplic: -12%; KB-V1 cytotox: inactive; ELG1 DNA repair: -11%; SW480 rerep: 3%; KB-3-1 cytotox: inactive

How did COc1ccc(N2CCN(C(=O)CSc3nnc4n3C(C)(C)Cc3ccccc3-4)CC2)cc1 do in these assays?
MCF10A rereplic: 6%; KB-V1 cytotox: 5.2µM*; ELG1 DNA repair: 21µM*; SW480 rerep: -6%; KB-3-1 cytotox: inconclusive

How did Cc1[nH]n2c(=O)cc(-c3ccccc3Cl)nc2c1-c1ccccc1 do in these assays?
KB-V1 cytotox: inactive; KB-3-1 cytotox: 6.5µM*

Results for CCn1nc(C)c(NC(=O)Nc2cccc(Cl)c2Cl)c1C ?
MCF10A rereplic: 0%; KB-V1 cytotox: inconclusive; ELG1 DNA repair: -6%; SW480 rerep: 0%; KB-3-1 cytotox: inactive

What do the screens show for `Cc1ccc(-n2cc(CN3CCN(C(=O)c4ncn[nH]4)CC3)c(-c3ccc(F)cc3)n2)cc1`?
MCF10A rereplic: 4%; KB-V1 cytotox: inconclusive; ELG1 DNA repair: 21µM*; SW480 rerep: 2%; KB-3-1 cytotox: inactive

Results for CCOc1ccc(NC(=O)C(C)Oc2ccc(C#N)cc2)cc1S(=O)(=O)N1CCCC1 (centres undefined) ?
MCF10A rereplic: -1%; KB-V1 cytotox: inconclusive; ELG1 DNA repair: inconclusive; SW480 rerep: -19%; KB-3-1 cytotox: inactive

What do the screens show for `COc1ccc(C(=O)NC(=S)Nc2ccc(N3CCOCC3)c(Cl)c2)cc1[N+](=O)[O-]`?
MCF10A rereplic: -2%; KB-V1 cytotox: inactive; ELG1 DNA repair: 13µM*; SW480 rerep: 0%; KB-3-1 cytotox: inactive

How did Cc1ccc2c(c1)-n1c(nc3cc(F)ccc3c1=O)C(Cc1ccc(O)cc1)NC2=O (centres undefined) do in these assays?
ELG1 DNA repair: 12%

How did CCOc1ccc(C(=O)NCCc2sc(-c3ccc(F)cc3)nc2C)cc1 do in these assays?
KB-V1 cytotox: inactive; KB-3-1 cytotox: inactive
